The results in this text go back to PubChem BioAssay (NCI).

A short description of assay [1]: NCI Yeast Anticancer Drug Screen. Data for the rad50 strain (AID 155).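 Also: 0% = growth of vehicle-only cultures of the same strain.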 Particulars: S. cerevisiae rad50 strain growth inhibition; at 50.0 µM; hits give high values. The gist of the method: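 Yeast carrying a defined DNA repair defect were exposed to test compounds, and growth was compared with vehicle-treated controls to give percent inhibition.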
Assay [2] can be described thus: NCI Yeast Anticancer Drug Screen. Data for the mec2-1 strain (AID 157). Particulars: S. cerevisiae mec2-1 strain, at 50.0 µM, hits give high values. The gist of the method:
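Strain: mec2-1 (DNA repair/cell cycle alteration). Compound exposure, then growth measured; inhibition expressed relative to vehicle.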

Assay [3] is described as follows: NCI Yeast Anticancer Drug Screen. Data for the sgs1 mgt1 strain (AID 161).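 Also: 0% = growth of cultures given vehicle only.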 Particulars: S. cerevisiae sgs1 mgt1 strain, at 50.0 µM, hits give high values. The essentials:
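Genetically altered yeast, compound exposure, growth inhibition relative to vehicle.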

A short description of assay [4]: NCI Yeast Anticancer Drug Screen. Data for the cln2 rad14 strain (AID 165).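 Also: 0% = growth equal to vehicle treated cultures.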 As to conditions: S. cerevisiae cln2 rad14 strain, at 50.0 µM, hits give high values. The essentials: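 Compounds are applied to the cln2 rad14 yeast strain, and growth is then compared with that of vehicle-treated cultures to give inhibition.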
Assay [5] can be described thus: NCI Yeast Anticancer Drug Screen. Data for the bub3 strain (AID 167). As to conditions: S. cerevisiae bub3 mutant strain, at 50.0 µM, hits give high values. The essentials: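 Compounds were applied to a genetically altered yeast strain carrying a cell-cycle control defect. Growth inhibition was scored against vehicle-treated controls.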
Assay [6] is described as follows: NCI Yeast Anticancer Drug Screen. Data for the mlh1 rad18 strain (AID 175). Particulars: S. cerevisiae mlh1 rad18 strain growth inhibition; at 50.0 µM; hits give high values. The gist of the method: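 Read-out is yeast growth inhibition, calculated against vehicle-only controls. The compound was applied to a strain engineered with DNA damage repair alterations.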

The panel holds about 79,000 compounds, 15% with a hit somewhere; the sample as a whole holds those more often. A number with no mark means an inactive call. The source made the active and inactive calls. Rule as the data show it: active = growth inhibition above about 70%; inactive = the rest.

With `Cn1c(=O)c2nc3sc4c(n3c2n(C)c1=O)C(=O)c1ccccc1C4=O`, the growth inhibition in assay [1] was -17%; in assay [2] it was 21.4%; in assay [3] it was 11.2%; in assay [4], -11.2%; in assay [5], -11%; in assay [6], 25.4%.

For the compound `O=C1OC(/C=C/c2ccccc2)=NC/1=C\c1ccccc1O`, the growth inhibition in assay [1] is 16.1%; in assay [2] it was 8.6%; in assay [3], 20%; in assay [4], 23.4%; in assay [5], 0.7%; in assay [6], 6.6%.

`O=S(=O)(c1ccc(Cl)cc1)N1CCN(S(=O)(=O)c2ccc(Cl)cc2)C1`: the growth inhibition was 2.05% in assay [1]; 8.1% in assay [2]; -14.3% in assay [3]; -21.6% in assay [4]; -0.05% in assay [5]; 15.6% in assay [6].

Take `NC(=O)C1CCCN1C(=O)C(Cc1cnc[nH]1)NC(=O)C1CCCC1` (stereo not given): the growth inhibition was -46.4% in assay [1]; -1.6% in assay [2]; -1.65% in assay [3]; 8.1% in assay [4]; 7.05% in assay [5]; -8.35% in assay [6].

Consider `CCOC(=O)/C=C/C(=O)NNS(=O)(=O)CCC(N)C(=O)O` (stereo not given), for which the growth inhibition in assay [1] was -6.65%; in assay [2] it was 13.4%; in assay [3], 0.5%; in assay [4] it was 2.8%; in assay [5], 6.8%; in assay [6], 0.45%.

Take `Cc1cc(S(=O)(=O)Nc2nc(N)nc(N3CCCCC3)n2)c(S)cc1Cl`: the growth inhibition in assay [1] was -0.3%; in assay [2], -11.7%; in assay [3], -13%; in assay [4], -7.15%; in assay [5], -5.2%; in assay [6], 5.35%.

With `CCC(C)(C)c1ccc(OCCOc2ccc(C(=O)O)cc2[N+](=O)[O-])cc1`, the growth inhibition in assay [1] was -4.1%; in assay [2], 12.2%; in assay [3] it was -3.9%; in assay [4], -17.6%; in assay [5] it was -6.6%; in assay [6] it was -20.1%.

Regarding `CC(NC(=O)CN)C(=O)O` (stereo not given), the growth inhibition is -43.4% in assay [1]; -8.55% in assay [2]; -8.45% in assay [3]; -22.6% in assay [4]; 5.15% in assay [5]; 4.4% in assay [6].

Turning to `O=C1OC(c2ccc([N+](=O)[O-])cc2)=N/C1=C\c1ccc(Cl)c(Cl)c1`, the growth inhibition in assay [1] was 31.9%; in assay [2], 21.8%; in assay [3], 43.6%; in assay [4], 28.1%; in assay [5], 25.2%; in assay [6], 46.2%.

With `COC(=O)C(N)C(C)C` (stereo not given), the growth inhibition in assay [1] was 13.8%; in assay [2], 9.15%; in assay [3] it was -10.3%; in assay [4], -6.9%; in assay [5], 4.55%; in assay [6] it was 0.35%.

`COc1ccc(C2=NC(=O)OC2(C)C)cc1`: the growth inhibition was -6.95% in assay [1]; -20.2% in assay [2]; -5.7% in assay [3]; -11% in assay [4]; -8.6% in assay [5]; -10.2% in assay [6].

As for `CCCCCCCCC/C=C1\CCC(CN2CCOCC2)C1=O` (stereo not given), the growth inhibition in assay [1] was 89% (active); in assay [2], 92.8% (active); in assay [3] it was 90.3% (active); in assay [4] it was 89.6% (active); in assay [5] it was 88.8% (active); in assay [6] it was 88% (active).

Regarding `CCCCCCOC(=O)c1ccccc1Cl`, the growth inhibition was 5.75% in assay [1]; 9.35% in assay [2]; -3.05% in assay [3]; -16.9% in assay [4]; 26.4% in assay [5]; 34.2% in assay [6].

With `O=c1[nH]c2cc(Cl)ccc2nc1/C(=N/Nc1ccccc1)C(O)c1ccco1` (stereo not given), the growth inhibition is 19.4% in assay [1]; -15.7% in assay [2]; -4.8% in assay [3]; 5.85% in assay [4]; 7.65% in assay [5]; -54.4% in assay [6].

Take `COCCO[Si](OCCOC)(OCCOC)OCCOC`: the growth inhibition in assay [1] was 4.3%; in assay [2] it was -10.2%; in assay [3], -1.25%; in assay [4], 11.9%; in assay [5], 7.4%; in assay [6], 10.2%.

In the case of `CCOC(=O)/C(C#N)=C/c1c(-c2ccccc2)nn2ccccc12`, the growth inhibition in assay [1] is 42.6%; in assay [2] it was 26.6%; in assay [3], 28.1%; in assay [4], -2.4%; in assay [5], -7.7%; in assay [6], 20.6%.

As for `OC1CCC(O)[C@H]2[C@@H]1[C@@H]1S[C@H]2c2ccccc21` (stereo not given in full), the growth inhibition is -2.55% in assay [1]; -14.8% in assay [2]; -22.4% in assay [3]; 1.7% in assay [4]; -10.3% in assay [5]; -1.85% in assay [6].

Turning to `Cc1cc(C)[n+]([O-])c(C)c1`, the growth inhibition in assay [1] is -14.6%; in assay [2], -8.85%; in assay [3], -2.75%; in assay [4], -8.6%; in assay [5], -19.4%; in assay [6], -2.85%.

Turning to `CN(Cc1ccccc1)c1ccccn1`, the growth inhibition in assay [1] is -12.9%; in assay [2] it was -21.8%; in assay [3], -18.9%; in assay [4], -2.05%; in assay [5], -12.7%; in assay [6] it was 8.85%.

Take `O=C(CCl)Nc1cc2ccccc2c2ccccc12`: the growth inhibition is 0.65% in assay [1]; -23.6% in assay [2]; -10.9% in assay [3]; 1.6% in assay [4]; 9.6% in assay [5]; 8.6% in assay [6].
